# According to PubChem BioAssay AID1463 (National Center for Advancing Translational Sciences (NCATS), 2008):
# In all, about 280,000 compounds went through this assay and about 2,600 (0.93%) were called active. Not shown: some 8% with an inconclusive outcome. Many of the other results were omitted from the sample, so actives are more common in it than they were. A number with no mark means an inactive call. The call rests on the fitted dose curve; in most records, active means well fitted curve in the direction sought with a large enough effect; inconclusive means small, poorly fitted or top-dose-only effect; inactive means flat fitted curve, though single readings scatter.
# Experiment: Counterscreen qHTS for Inhibitors of Tau Fibril Formation, Fluorescence Polarization; further: nearly all actives have a fitted effect of over 55% in size
# Details: tau K18 P301L Alexa594 fluorescence, heparin fibrillization; series mostly up to 57.7 µM; activity change, negative = decrease: at the top concentration
# In short: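 Human tau K18 P301L (15 uM unlabeled, 0.24 uM Alexa 594-labeled) in 100 mM sodium acetate pH 7 with 20 uM heparin, 6 hr at 37 C. ThT 30 uM added, 1 hr ambient; Alexa 594 FP and total fluorescence read at 555/632 nm.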
# On the % scale 0 is the no-effect control and ±100 the full control effect; potency means the concentration at half of the fitted maximal effect; tags describe the fitted curve by direction and shape or compound fluorescence and quenching.
SMILES,"activity change, negative = decrease",Potency
O=C(O)C1CCN(c2ccc([N+](=O)[O-])cc2[N+](=O)[O-])CC1,9.45%,–
COc1ccc(CCNC(=O)C(=O)NCC(c2ccco2)S(=O)(=O)c2cccs2)cc1OC (stereo not given),-16.5%,–
CCc1ccc2nc3sc(C(=O)Nc4nnc(CC)s4)c(N)c3cc2c1,-25.2%,–
Cc1ccccc1CSc1nc2c([nH]c3ccccc32)c(=O)n1C,-4.83%,–
COc1ccc(C(=O)N2CCC(c3nc4ccccc4o3)CC2)cc1,5.71%,–
COCCNC(=O)Nc1ccc2nc(-c3ccco3)c(-c3ccco3)nc2c1,–,8.91 µM [quencher] (active)
O=C(NCCc1c[nH]c2ccccc12)C(=O)NCC1CCCO1 (stereo not given),0.306%,–
Cc1cccc(NC(=S)NCc2ccc3[nH]c4c(c3c2)CCCC4)c1,–,14.1 µM [quencher] (active)
COc1ccccc1CSc1nc2ccccc2[nH]1,-13.5%,–
COc1ccc(/C=N/NC(=O)Nc2ccc3nsnc3c2)c(OC)c1,-23.2%,–
COc1ccc(CNC(=O)CCCn2nc(C)c([N+](=O)[O-])c2C)cc1,-4.84%,–
Cc1csc(NC(=O)Nc2ccccc2[N+](=O)[O-])n1,-19.4%,–
COc1ccc(Nc2ncnc3ccc(OC)cc23)cc1,-27.8%,–
Cc1cc(C)cc(Nc2ncnc3onc(-c4ccc(F)cc4)c23)c1,-27.8%,–
O=C(CSc1nc(C2CC2)nc2ccccc12)Nc1ccc2c(c1)OCCO2,-17%,–
COc1cccc(C(=O)N(Cc2cccc(Cl)c2)Cc2ccco2)c1,-8.6%,–
CCc1nnc(NC(=O)C2CCCN2S(=O)(=O)c2ccccc2)s1 (stereo not given),1.04%,–
CCn1c(CN2CCC(C)CC2)nc2cc(NC(=O)c3ccccc3[N+](=O)[O-])ccc21,-0.8%,–
COc1ccc2nc(NC(=O)[C@@H]3CCCN3C(=O)c3cccs3)sc2c1,-1.01%,–
Cc1cccc(CCNC(=O)c2ccc3c(c2)nc2n3CCC(C)C2)c1 (stereo not given),-12.3%,–
COc1cccc(/C=N/NC(=O)c2[nH]nc3c2CCc2ccccc2-3)c1O,-12.7%,–
O=C(Nc1cccc(Cl)c1)Nc1ccccc1NS(=O)(=O)c1cccs1,–,11.2 µM [quencher] (active)
c1cnc(Nc2nc(-c3ccc4ccccc4c3)cs2)nc1,-6.05%,–
Cc1c(C(=O)Nc2cccc(Cl)c2)oc2ccc(S(=O)(=O)N3CCOCC3)cc12,-21.2%,–

SMILES,"activity change, negative = decrease",Potency
Cc1ccc(CSc2nc3ccsc3c(=O)n2CCC(C)C)cc1,-17%,–
CCOc1ccc2nc(NC(=O)CSc3nc4c(c(=O)n(C)c(=O)n4C)n3CC)sc2c1,0.975%,–
COc1ccc(-c2csc(NC(=O)c3ccc(N4C(=O)CCC4=O)cc3)n2)cc1OC,-6.64%,–
CCC(=O)Nc1c(C(=O)N2CCN(c3ccc(F)cc3)CC2)oc2ccccc12,-15%,–
Cc1c(O)cc(O)c2c(=O)c(-c3ccc(O)cc3)coc12,1.54%,–
C/C(=N\Nc1cccc(C(=O)O)c1)c1ccc2c(c1)Nc1ccccc1S2,–,11.2 µM [quencher] (active)
COc1ccc2c(c1OC)C(=O)c1ccccc1C2=O,-4.24%,–
Oc1ccc2ccccc2c1N=Nc1nccs1,–,12.6 µM [quencher] (active)
O=C(CSc1nc(-c2cccc(F)c2)[nH]c1-c1ccccc1)Nc1ccc2c(c1)OCO2,–,8.91 µM [quencher] (active)
Cc1ccc2onc(CC(=O)N3CCN(c4ccc(Cl)cc4)CC3)c2c1,2.99%,–
CCOC(=O)c1c(C)[nH]c(CCC(=O)NCCCN2CCN(c3cc(C)ccc3C)CC2)c1C,-23.4%,–
CCOc1ccccc1C(=O)NCc1ccc2c(c1)CCN2C(=O)c1ccc(F)cc1,-12.3%,–
C[n+]1ccc(/C=C/c2c[nH]c3ccccc23)cc1,-26.9%,–
Cc1cc(N/N=C/c2ccccc2F)c2ccccc2n1,-9.11%,–
CCOc1ccccc1C(=O)NCC(c1ccc(N(C)C)cc1)N1CCCC1 (stereo not given),4.45%,–
Cc1ccccc1CNC(=O)c1ccc(NC(=O)N2CCCCc3ccccc32)cc1,9.05%,–
O=C(N/N=C/c1ccc([N+](=O)[O-])o1)c1cccc(S(=O)(=O)N2CCOCC2)c1,-23.1%,–
CCCOc1ccc(-c2cccc(NS(=O)(=O)c3ccccc3)c2)nn1,-27.7%,–
COc1ccccc1Nc1ncnc2c1oc1ccccc12,-17.5%,–
CCOC(=O)c1c(C)oc2nc(C)nc(N3CCN(c4ccc(OC)cc4)CC3)c12,-24.7%,–
CN(CC(=O)Nc1cccc(F)c1)CC(=O)Nc1cccc([N+](=O)[O-])c1,-23.4%,–
Oc1ccc(/C=N/Nc2nc(-c3ccccc3F)nc3ccccc23)c(O)c1,–,5.01 µM [quencher] (active)
Cc1nc(NC(=O)CN(C)S(=O)(=O)c2ccc(Cl)cc2)sc1C,-18%,–
NC(=O)c1ccc(NC(=O)COC(=O)c2c3c(nc4ccccc24)/C(=C\c2ccc4c(c2)OCO4)CCC3)cc1,–,8.91 µM [quencher] (active)

SMILES,"activity change, negative = decrease",Potency
CN(C)c1ccc(C(CNC(=O)c2ccc(F)cc2)c2c[nH]c3ccccc23)cc1 (stereo not given),–,25.1 µM [quencher] (active)
CCOC(=O)N1CCN(CCC(=O)Nc2cc(OC)ccc2OC)CC1,9.73%,–
CCC(=O)c1ccc(OCC(=O)Nc2ccc3nc(C)sc3c2)cc1,-5.88%,–
COc1ccc(Nc2ncnc3sc(-c4ccccc4)cc23)c(OC)c1,–,14.1 µM [quencher] (active)
CCOC(=O)c1ccc(CSc2nnc3cc(C)c4ccccc4n23)cc1,-23.9%,–
O=C(CC(c1cccs1)N1Cc2ccccc2C1=O)Nc1ccc(F)c(F)c1 (stereo not given),-5.76%,–
COc1ccc(/C=N/NC(=O)c2cccc(C(F)(F)F)c2)cc1,-18.3%,–
Cc1ccc(C(=O)Nc2ccc(C(=O)O)cc2)cc1S(=O)(=O)Nc1ccccc1,-3.09%,–
COc1ccc(Nc2ncc(C(=O)Nc3cc(C)ccc3OC)c3ccccc23)cc1,–,3.55 µM [quencher] (active)
COc1cc(NC(=O)c2cncc(-c3ccc(C#N)cc3)c2)cc(C(=O)Nc2cccc(C(F)(F)F)c2)c1,-13%,–
Cc1cc(C)cc(NC(=S)NCCc2c[nH]c3ccccc23)c1,–,15.8 µM [quencher] (active)
COc1ccc(NC(=O)Nc2cccc(-c3noc(C)n3)c2)cc1,-19%,–
Cc1c(NC(=O)C(C)(C)C)cccc1-c1nc2ccccc2s1,-15.3%,–
Cc1ccc(C)c(N2CCN(C(=O)C3CCC(CNS(=O)(=O)c4cccs4)CC3)CC2)c1 (stereo not given),-20%,–
CC1=C(C(=O)OCC(C)C)C(c2ccc(OCc3ccccc3)cc2)N2C(=O)CCSC2=N1 (stereo not given),-27.6%,–
O=C(CCCN1C(=O)/C(=C/c2ccccc2)SC1=S)Nc1ccc(O)cc1,–,25.1 µM [quencher] (active)
CC1(C)CN=C(N2CCN(c3ncnc4sc5c(c34)CCCC5)CC2)S1,2.38%,–
Cc1nc(N2CCC(C)CC2)c2c(C)c(C(=O)Nc3cc(F)ccc3C)sc2n1,-5.83%,–
Oc1ccc(N2CCN(C(=S)NCc3ccccc3)CC2)cc1,-22.2%,–
COc1ccc(NS(=O)(=O)c2cc(NC(=O)CC(=O)c3ccc([N+](=O)[O-])cc3)ccc2C)cc1,–,7.94 µM [quencher] (active)
COc1ccc(/C=C/C(=O)Nc2ccc3c(c2)OCCO3)cc1OC,-28.9%,–
Cn1nnc2c(N3CCN(c4ccccc4)CC3)ncnc21,-2.02%,–
CC(=O)OC1=C(C(C)=O)N(Cc2ccccc2)S(=O)(=O)c2ccccc21,-6.98%,–
COC(=O)c1ccc(NC(=O)c2cnn(-c3ccc(Cl)cc3)c2C2CCN(C(=O)OC(C)(C)C)CC2)cc1,-24.3%,–

SMILES,"activity change, negative = decrease",Potency
COc1cc(NS(=O)(=O)c2cccs2)cc(OC)c1,-14.8%,–
CCOC(=O)CN1C(C(=O)c2ccccc2)=C(OC(=O)C(C)(C)C)c2ccccc2S1(=O)=O,-7.8%,–
COc1ccc(CCNC(=O)c2ccc(CSCc3ccc(C)cc3)o2)cc1OC,-12.2%,–
CCC(=O)N1CCc2cc(CNS(=O)(=O)c3ccc(Br)s3)ccc21,-5.99%,–
CCOC(=O)c1c(NC(C)=O)c2c3c(sc2n1Cc1c(C)cc(C)cc1C)CCCC3,1.76%,–
Cc1ccc(-c2csc(-c3cc(C)on3)n2)cc1,-7.55%,–
COc1ccc(C)cc1-n1c(-c2ccc(C)cc2)cc2c1CC(C)(C)CC2=O,-12.5%,–
CCc1ccc(CN(Cc2ccco2)C(=O)COc2ccc(Cl)c(C)c2)cc1,-6.86%,–
CCN1/C(=C/c2ccc3ccc(C)cc3[n+]2CC)Sc2ccccc21,-15.8%,–
O=C(NC(=S)Nc1cccc2c(O)cccc12)c1cccc(Br)c1,–,11.2 µM [quencher] (active)
COc1ccc(C(=O)Nc2ccc3nc(N4CCCCC4)cc(C)c3c2)cc1OC,–,10 µM [quencher] (active)
NC(=S)N/N=C/c1ccc([N+](=O)[O-])cc1,-0.488%,–
CC1(C)N=C(SCc2ccccc2Cl)c2ccccc2N1,–,12.6 µM [quencher] (active)
CCCCNc1nc2c(c(=O)n(C)c(=O)n2C)n1Cc1cccc(OC)c1,-15.7%,–
Oc1ccc(/C=N/N(Cc2ccccc2)c2ccccc2)cc1,–,15.8 µM [quencher] (active)
c1ccc(Nc2n[nH]nc2-c2ccccc2)cc1,-12.4%,–
Cc1nc(C)c(-c2csc(NCCc3ccccc3)n2)s1,-27.9%,–
CNC(=O)c1ccc(NC(=O)c2cccc(C(F)(F)F)c2)cc1,–,inactive
O=C1c2ccccc2C2=Nc3ccccc3SC(c3ccccc3F)C12 (stereo not given),–,5.62 µM [quencher] (active)
O=C(Nc1cc(Cl)cc(Cl)c1)c1ccc2c(c1)N(Cc1cccc(Cl)c1)C(=O)c1ccccc1S2=O (stereo not given),-14.3%,–
Nc1cccc(-c2cc(-c3ccccc3)nc(-c3cccc(N)c3)n2)c1,–,2.51 µM [quencher] (active)
Cc1ccc(NC(=O)Nc2sc3nc4n(c(=O)c3c2C)CCC(C)CC4)c(Cl)c1 (stereo not given),–,7.08 µM [quencher] (active)
CCN(C(=O)CSc1nnc(C)n2c1cc1occc12)c1ccccc1,-11.2%,–
